HTT aggregate: qHTS Multiplex Assay to Identify Dual Action Probes in a Cell Model of Huntington: Aggregate Formation (GFP); actives 1.1% (n = 220,000); PC12 HttQ103-GFP aggregates, Acumen cytometry, 40 h; AID 1688, 2009; Potency, µM (highest dose often 46.1 µM), for the others: at the highest dose activity change, negative = inhibition, hits mostly inhibitors; active = well fitted curve in the direction sought with a large enough effect; inconclusive = small, poorly fitted or top-dose-only effect, or another doubt; inactive = no such curve, though single readings can be large; an effect the other way counts as inactive or inconclusive; note: potency is the fitted concentration of half-maximal effect; % is set by controls: 0 for no effect and ±100 for the full control effect; nearly all actives have a fitted effect of over 60% in size
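Quantitative HTS on tebufenozide-induced (100 nM) PC12 cells stably expressing polyQ103 Huntingtin exon 1–GFP. Reduction of bright GFP aggregates, detected by laser scanning cytometry after lysis, identified actives across the titration.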
CBFb RUNX1 block: qHTS Assay for Compounds Blocking the Interaction Between CBF-beta and RUNX1 for the Treatment of Acute Myeloid Leukemia. Runt-related transcription factor 1 (Homo sapiens) + Core-binding factor subunit beta …. AlphaScreen CBFb-His/RUNX1-biotin binding, biochemical. Potency, µM (doses to about 59.8 µM), for inactives: top-dose activity, negative = inhibition, actives largely listed as inhibitors. 230,000 tested, under 10 active; active = well fitted curve in the direction sought with a large enough effect; inconclusive = small, poorly fitted or top-dose-only effect, or another doubt; inactive = no such curve, though single readings can be large; an effect the other way counts as inactive or inconclusive; note: % of control where 0% means no effect
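Inhibition was taken as any reduction in AlphaScreen signal from the CBF-beta–RUNX1 pair (His and biotin tags, 30 nM each), measured after compound (15 min) and bead (90 min) incubations at room temperature.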
ALDH1A1 inh: qHTS Assay for Inhibitors of Aldehyde Dehydrogenase 1 (ALDH1A1); actives 7.3% (n = 220,000); Purified ALDH1A1, NADH fluorescence, propionaldehyde substrate; Potency, µM (top dose mostly 75.3 µM), inactives show at the highest dose activity, negative = inhibition, most hits filed as inhibitors; AID 1030, 2008; Aldehyde dehydrogenase 1A1 (Homo sapiens), P00352;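 note: potency is the fitted concentration of half-maximal effect; plate controls were no enzyme wells and a reference inhibitor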
Target sequence (P00352 whole entry, looked up): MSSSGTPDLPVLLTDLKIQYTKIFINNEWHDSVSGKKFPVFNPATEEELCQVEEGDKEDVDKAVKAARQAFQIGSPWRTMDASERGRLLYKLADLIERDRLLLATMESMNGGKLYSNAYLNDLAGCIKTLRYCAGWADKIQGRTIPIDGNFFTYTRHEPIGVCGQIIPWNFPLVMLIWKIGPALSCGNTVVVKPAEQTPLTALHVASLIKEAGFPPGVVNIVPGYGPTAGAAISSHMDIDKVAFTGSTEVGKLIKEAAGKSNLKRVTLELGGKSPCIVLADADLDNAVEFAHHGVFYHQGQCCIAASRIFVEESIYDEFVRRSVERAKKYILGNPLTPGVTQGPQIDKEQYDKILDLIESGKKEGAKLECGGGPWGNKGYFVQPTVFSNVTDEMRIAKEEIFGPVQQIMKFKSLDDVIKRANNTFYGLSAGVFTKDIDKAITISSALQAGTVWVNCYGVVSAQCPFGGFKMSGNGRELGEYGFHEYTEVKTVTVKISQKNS
HTT ATP protect: qHTS Multiplex Assay to Identify Dual Action Probes in a Cell Model of Huntington: Cytoprotection (ATP). PC12 HTT-Q103 induced, cytoprotection, ATP luminescence, 40 h. Potency, µM (top dose mostly 56.4 µM), inactives show cytoprotection (ATP increase), usual class: activators. actives 0.14% (n = 230,000); active = well fitted curve in the direction sought with a large enough effect; inconclusive = small, poorly fitted or top-dose-only effect, or another doubt; inactive = no such curve, though single readings can be large; an effect the other way counts as inactive or inconclusive; note: potency is the fitted concentration of half-maximal effect; % of control where 0% means no effect; nearly all actives have a fitted effect of over 45% in size
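Quantitative HTS on tebufenozide-induced (100 nM) PC12 cells expressing HTTQ103 exon 1–GFP; compounds tested as a concentration series; survival measured via cellular ATP.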
KDM4E inh: qHTS Assay for Inhibitors of Human Jumonji Domain Containing 2E (JMJD2E). Lysine-specific demethylase 4E (Homo sapiens), B2RXH2. JMJD2E catalytic domain, FDH-coupled NADH fluorescence (FDH is formaldehyde dehydrogenase). Potency, µM (series often up to 57.1 µM), for the others: at the highest dose activity change, negative = inhibition, usual class: inhibitors. actives 1.6% (n = 230,000);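 note: potency is the fitted concentration of half-maximal effect; 0% = wells with enzyme and -100% = buffer wells without enzyme; nearly all actives have a fitted effect of over 50% in size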
HPGD inh: qHTS Assay for Inhibitors of HPGD (15-Hydroxyprostaglandin Dehydrogenase). 15-hydroxyprostaglandin dehydrogenase [NAD(+)] (Homo sapiens), P15428. purified HPGD, NADH fluorescence kinetic, PGE2 substrate. Potency, µM, inactives show at the highest dose activity change, negative = inhibition, actives largely listed as inhibitors. actives 4.3% (n = 150,000). AID 894, 2007; note: potency is the fitted concentration of half-maximal effect; % is set by controls: 0 for no effect and ±100 for the full control effect
Target sequence (P15428 whole entry, looked up): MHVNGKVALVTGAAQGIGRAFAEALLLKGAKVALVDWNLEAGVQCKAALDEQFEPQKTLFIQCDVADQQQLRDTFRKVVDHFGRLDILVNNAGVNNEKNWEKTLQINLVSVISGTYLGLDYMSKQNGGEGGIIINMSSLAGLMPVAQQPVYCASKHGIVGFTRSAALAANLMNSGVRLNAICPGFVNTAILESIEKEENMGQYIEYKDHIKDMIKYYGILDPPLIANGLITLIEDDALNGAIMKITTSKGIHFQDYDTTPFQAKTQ
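NADH formation kinetics: reaction with 30 uM PGE2 and 1 mM NAD+ (final), 20 nM enzyme, Tris-HCl pH 8 with Tween 20, after 15 min compound preincubation at room temperature. Fluorescence change, last versus first of five reads.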
* = called active by the depositor; [ ] = dose if it differs, or a comment. A selection: hits, their analogues and other compounds. The true share with any hit is near 9.8%. Unless noted, calls come from the whole dose curve; as a rule, active = well fitted inhibition curve with a large enough effect (not every such curve was filed as active); inconclusive = small, poorly fitted or top-dose-only effect, or another doubt; inactive = no such curve, though single readings can be large or run the other way.

Screening O=C(N/N=C/c1cc(O)ccc1[N+](=O)[O-])c1ccc2c(c1)OCCO2 returned HTT aggregate -1.7%[9.22 µM], CBFb RUNX1 block -3.6%, HTT ATP protect -58.3%[10 µM] and KDM4E inh -1.9%.
For C/C(=N\NC(=O)c1cccc(Cl)c1)C1C(=O)c2ccccc2C1=O the results were HTT aggregate inconclusive, CBFb RUNX1 block 10.5%, ALDH1A1 inh 12.6µM*, HTT ATP protect -79.7%[10 µM], KDM4E inh -1.6% and HPGD inh inconclusive.
Screening Cc1nn(-c2ccccc2)c(Cl)c1/C=N/NC(=O)C1COc2ccccc2O1 (configuration not stated) returned HTT aggregate 5.7%, CBFb RUNX1 block 3.1%, ALDH1A1 inh 2.82µM*, HTT ATP protect 8.5%[10 µM], KDM4E inh 5.7% and HPGD inh -14.8%.
COc1cc(-c2[nH]ncc2CN2CCCC2c2nonc2C)cc(OC)c1OC (configuration not stated) was read as HTT aggregate -0.3%[9.22 µM], CBFb RUNX1 block 4.4%, ALDH1A1 inh 2.7%, HTT ATP protect -13.9%[10 µM] and KDM4E inh -16.0%.
For O=C(Nc1cccc(F)c1)NC1CCN(Cc2ccccc2)CC1 the results were HTT aggregate 8.7%, CBFb RUNX1 block 1.1%, ALDH1A1 inh inconclusive, HTT ATP protect 23.7% and KDM4E inh -6.5%.
For COC(=O)C1CCN(C(=O)COC(=O)COc2ccc(C#N)cc2)CC1 the results were HTT aggregate 15.0%, CBFb RUNX1 block 18.1%, ALDH1A1 inh 4.8%, HTT ATP protect -9.1% and KDM4E inh 8.2%.
Screening CCOc1cc(CNc2ccc(N3CCCCC3)cc2)cc(Br)c1OCC(=O)NC(C)(C)C returned HTT aggregate 25.1%, CBFb RUNX1 block inconclusive, ALDH1A1 inh inconclusive, HTT ATP protect -9.5%[0.074 µM], KDM4E inh 3.16µM* and HPGD inh -13.7%.
`Cc1ccsc1/C=N/N1CCN(c2ccccc2)CC1` gave HTT aggregate 0.3%, CBFb RUNX1 block inconclusive, ALDH1A1 inh -5.7%, HTT ATP protect -25.2%, KDM4E inh 9.8% and HPGD inh -12.0%.
Screening CN1C(=O)C(O)(CC(=O)/C=C/c2ccco2)c2cc(Br)ccc21 (configuration not stated) returned HTT aggregate 18.3%, CBFb RUNX1 block -5.8%, ALDH1A1 inh 23.8µM*, HTT ATP protect 22.1% and KDM4E inh inconclusive.
`FC(F)Oc1ccc(/C=N/c2c(-c3ccc(OC(F)F)cc3)nc3n2CCS3)cc1` gave HTT aggregate -15.0%, CBFb RUNX1 block -0.6%, ALDH1A1 inh 3.55µM*, HTT ATP protect 1.7%[10 µM], KDM4E inh 4.6% and HPGD inh inconclusive.
Screening O=C(CC1C(=O)NCCN1C(=O)Nc1ccccc1)Nc1ccc(F)cc1 (configuration not stated) returned HTT aggregate -0.3%[9.22 µM], CBFb RUNX1 block -11.2%, ALDH1A1 inh 3.5%, HTT ATP protect 7.2%[10 µM] and KDM4E inh 4.2%.
For O=C(CNc1n[nH]c(=O)[nH]c1=O)N/N=C/C1CC=CCC1 (configuration not stated) the results were HTT aggregate 4.7%[9.22 µM], CBFb RUNX1 block -2.9%, HTT ATP protect 10.4%[10 µM] and KDM4E inh 8.6%.
For O=C(CN1C(=O)S/C(=C/c2ccc(N3CCOCC3)cc2)C1=O)N1CCOCC1 the results were HTT aggregate -6.8%, CBFb RUNX1 block 7.9%, ALDH1A1 inh inconclusive, KDM4E inh 5.4% and HPGD inh -11.1%.
CCCCCCOc1ccc(N2C(=O)CC(N3CCN(CCN=CC4C(=O)CC(C)(C)CC4=O)CC3)C2=O)cc1 (configuration not stated) was read as HTT aggregate -24.8%, CBFb RUNX1 block 11.4%, ALDH1A1 inh inconclusive, HTT ATP protect -26.3% and KDM4E inh -2.8%.
For CCC(CC)c1nnc(NC(=O)c2ccco2)s1 the results were HTT aggregate 9.7%[9.22 µM], CBFb RUNX1 block 2.9%, ALDH1A1 inh inconclusive, HTT ATP protect 6.3%[10 µM] and KDM4E inh -19.6%.
`O=S1(=O)CC(O)C(N(CCO)C(=S)Nc2ccccc2)C1` (configuration not stated) gave HTT aggregate 6.6%[9.22 µM], CBFb RUNX1 block 8.8%, HTT ATP protect -0.2%[10 µM] and KDM4E inh 3.5%.
For CC(=O)Nc1ccc2nc(SCC(=O)N3CCOCC3)sc2c1 the results were HTT aggregate -17.8%, CBFb RUNX1 block 3.5%, ALDH1A1 inh 3.9%, HTT ATP protect 16.2% and KDM4E inh 0.3%.
`CC(C)N1C(=O)CCC1C(=O)N1CCCc2ccccc21` (configuration not stated) gave HTT aggregate 17.4%, CBFb RUNX1 block 2.4%, ALDH1A1 inh 10.6%, HTT ATP protect 3.8%[0.074 µM], KDM4E inh 3.9% and HPGD inh -1.8%.
Screening Cc1ccccc1OCCN1C(=O)C(=O)c2cccc(C)c21 returned HTT aggregate -3.0%, CBFb RUNX1 block 3.1%, ALDH1A1 inh 0.224µM*, HTT ATP protect -5.7%[10 µM], KDM4E inh 1.3% and HPGD inh -21.3%.
For COc1ccc(Br)c(C(=O)NCCC(C)C)c1 the results were HTT aggregate -5.7%, CBFb RUNX1 block 3.7%, ALDH1A1 inh 6.0%, KDM4E inh 0.9% and HPGD inh 12.6µM*.
Screening CC1(C)CC(=O)C2=C(C1)c1c(ccc3ccccc13)NC2c1cc([N+](=O)[O-])cc([N+](=O)[O-])c1O (configuration not stated) returned HTT aggregate 6.8%[9.22 µM], CBFb RUNX1 block -1.2%, ALDH1A1 inh 11.2µM*, HTT ATP protect -11.7%[10 µM] and KDM4E inh 7.1%.
CCOC(=O)c1ccc(NC(=O)CSC(=S)N2CCOCC2)cc1 was read as HTT aggregate 5.6%, CBFb RUNX1 block 2.5%, ALDH1A1 inh -0.6%, HTT ATP protect -7.4%[10 µM] and KDM4E inh 7.3%.
`CCNc1ccc(C(=O)OCC(=O)NCCN2C(=O)CSC2=O)cc1[N+](=O)[O-]` gave HTT aggregate 5.4%, CBFb RUNX1 block 3.7%, ALDH1A1 inh 3.55µM*, HTT ATP protect inconclusive and KDM4E inh -26.7%.
O=C(c1ccco1)N1CCN(S(=O)(=O)Cc2ccccc2Cl)CC1 was read as HTT aggregate 12.1%, CBFb RUNX1 block 8.9%, ALDH1A1 inh 10µM*, HTT ATP protect -44.3% and KDM4E inh 1.9%.
`CCc1cccc(CC)c1N(COC)C(=O)Cn1ccccc1=N` gave HTT aggregate -1.1%, CBFb RUNX1 block 1.7%, ALDH1A1 inh -11.7%, HTT ATP protect -6.4%[10 µM], KDM4E inh inconclusive and HPGD inh inconclusive.
